Screens deposited in PubChem BioAssay by several laboratories.
ADAM10 inh: inhibits human ADAM10; AID 720582; hit rate 0.62% among 370,000; recombinant ADAM10, EDANS/DABCYL FRET peptide cleavage, 3 h; inhibition, % at 7 µM;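 active = inhibition above a per-campaign cutoff equal to the mean of compounds falling between control-based bounds plus 3 SD, cut at about 20% in these data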;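 note: 0% = DMSO wells while the 100% control is not disclosed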
Target sequence (O14672 214-748 limits assumed): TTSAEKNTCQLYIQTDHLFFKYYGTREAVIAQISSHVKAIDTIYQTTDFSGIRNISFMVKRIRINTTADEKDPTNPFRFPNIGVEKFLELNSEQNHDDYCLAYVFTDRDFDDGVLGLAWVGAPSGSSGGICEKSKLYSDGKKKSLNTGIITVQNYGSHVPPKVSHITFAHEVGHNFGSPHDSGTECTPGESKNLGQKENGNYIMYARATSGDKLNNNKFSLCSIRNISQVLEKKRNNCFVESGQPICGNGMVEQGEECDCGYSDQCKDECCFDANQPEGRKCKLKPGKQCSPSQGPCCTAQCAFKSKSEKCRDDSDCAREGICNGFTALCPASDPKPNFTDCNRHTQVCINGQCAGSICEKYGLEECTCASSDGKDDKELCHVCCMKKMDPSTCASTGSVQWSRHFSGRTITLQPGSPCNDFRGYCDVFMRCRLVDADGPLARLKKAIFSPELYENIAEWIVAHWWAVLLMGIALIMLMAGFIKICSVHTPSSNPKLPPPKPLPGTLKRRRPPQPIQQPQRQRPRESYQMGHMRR
ADAM17 inh: inhibitors of human ADAM17; recombinant ADAM17, EDANS/DABCYL FRET peptide cleavage; hit rate 0.83% among 370,000; P78536; inhibition, % at 6.95 µM;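 active = inhibition above the mean of compounds lying between control limits plus 3 SD, set per campaign, cut at about 8.5% in these data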;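 note: 0% = DMSO-only wells as the low control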
GC-B act: GC-B (human) receptor activation; P20594; HEK293-GC-B cells, CNP EC30, cGMP TR-FRET; 0% at EC30 CNP, 100% saturating CNP; activation, % at 10 µM; hit rate 0.11% among 370,000;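 active = activation at 10 µM reaching about 35% in either raw or pattern-adjusted values, limit read from the data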
KLK7 zymogen act: activators of human kallikrein-7 zymogen; activation, % at 7 µM; P49862; AID 652039; hit rate 0.9% among 370,000; purified proKLK7, EDANS-DABCYL substrate fluorescence; 100% is mature enzyme control, 0% vehicle;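 active = activation above the mean of all tested compounds plus 3 SD, computed per campaign excluding outliers beyond control limits, cut at about 13% in these data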
GC-A act: GC-A (human) enzyme activation; activation, % at 10 µM; hit rate 0.14% among 370,000; HEK293 GC-A cells, cGMP TR-FRET, EC30 ANP; 0% at EC30 ANP, 100% saturating ANP; P16066; AID 1671463; in the data active = activation above about 40%
KLK7 act conf: confirmation of human kallikrein-7 zymogen activators. shares compounds with KLK7 zymogen act. purified proKLK7, EDANS-DABCYL substrate fluorescence; scaled: vehicle 0, mature enzyme 100. activation, % at 7 µM. hit rate 68% among 3,200. AID 686949;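 active = activation, as change over the incubation, above the mean of all tested compounds plus 3 SD, cut at about 13% in these data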
EDANS interfere: optically interferes with EDANS-DABCYL signal, flagging KLK7 hits; shares compounds with KLK7 zymogen act; EDANS-DABCYL substrate fluorescence interference, no enzyme, 4 h; solvent 0%, active enzyme control 100%; activation, % at 7 µM; hit rate 80% among 3,200; AID 686952;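 active = activation above the all-compound mean plus 3 SD, ignoring values outside control-based bounds, cut at about 4.8% in these data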;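 note: value is the 4 h activation minus the activation read at time zero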
EDANS interf: EDANS fluorescence interference in dose response, no enzyme; shares compounds with KLK7 zymogen act; AID 720493; hit rate 20% among 250; EDANS-DABCYL peptide fluorescence interference; EC50, µM;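 active = compounds that raise the fluorescence signal in this interference counterscreen, with EC50 at or below 10 µM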;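 note: intact quenched peptide substrate alone read at 355 nm excitation and 520 nm emission; signal is fluorescence gain from T0 to T4 after four hours at room temperature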
Numbers without * were called inactive; i = inactive; . = no result shown. In the library only some 2.2% were active in any assay of this set; here they are far more common.

SMILES | ADAM10 inh | ADAM17 inh | GC-B act | KLK7 zymogen act | GC-A act | KLK7 act conf | EDANS interfere | others
CNC(=S)NNC(=O)c1cccn(Cc2cccc(Cl)c2)c1=O | -149.9 | -24.2 | 4.2 | 15.3* | 5.6 | 30.4* | 34.2*
O=c1cc(CN2CCc3ccccc32)c2ccc(O)cc2o1 | -400.6 | -127.1 | -1.4 | 18.8* | 9.2 | 40.8* | 45.1*
CCC(=O)Nc1ccc(C(=O)Cn2ncc(Cl)c(Cl)c2=O)cc1 | 2.3 | -0.9 | 9.4 | 0.2 | -5.5 | . | .
COCC(=O)N1CCC(C(=O)NCC2COc3ccccc3O2)CC1 (configuration not stated) | -5.2 | -1.8 | 0.7 | -0.7 | 7.0 | . | .
Cc1cc(N)ccc1-n1nc2ccccc2n1 | -10.2 | -7.9 | -1.2 | -0.5 | 2.8 | . | .
CC(c1ccccc1)C1CC(=O)N(Cc2ccco2)C1=O (configuration not stated) | -3.7 | -2.3 | 0.8 | 118.7* | 3.7 | 1.9 | 0.3
Cc1ccc(C2OC34CCCCCC3C(C#N)(C(=N)O4)C2(C#N)C#N)cc1 (configuration not stated) | i | -309.0 | -1.0 | 15.9* | 11.0 | 29.1* | 34.2*
COc1ccc(-c2cc(C(=O)O)sc2C)cc1 | -2.8 | -6.0 | -3.2 | 0.2 | -1.0 | . | .
Cc1nc2c(c3c1[nH]c1ccccc13)C(O)CC(C)(C)C2 (configuration not stated) | i | -477.4 | -3.1 | 34.1* | 0.5 | 41.3* | 40.2*
CCCCCN1CCCCC(NC(=O)c2ccc3ccccc3c2)C1=O (configuration not stated) | 3.9 | 0.7 | -5.6 | -0.3 | 0.7 | . | .
COC(=O)[C@@]12C[C@@H](CC(=O)NCc3cccc4ccccc34)C(=O)N(Cc3cccc4ccccc34)C1=CCC(C)(C)C2 | -17.9 | -6.3 | 2.2 | 0.5 | 1.0 | . | .
O=C(CCc1ccccc1-c1ccccc1CCNC(=O)c1ccccc1)NCc1ccccc1 | 1.8 | -1.9 | 0.7 | -0.5 | -7.3 | . | .
O=c1c2cc(N3CCOCC3)ccc2[nH]c(=S)n1CCCN1CCCC1 | -144.6 | -39.9 | -0.9 | 114.2* | 1.4 | 25.5* | 27.4*
CCOC(=O)CC1(CC(=O)OCC)NC(=O)c2c(C)sc(C(=O)OCC)c2N1 | i | -190.4 | -5.1 | 13.1* | 4.2 | 4.4 | 4.3*
C=CCNC(=O)/C(C#N)=C/c1c(N2CCN(c3cccc(Cl)c3)CC2)nc2c(C)cccn2c1=O | i | -233.2 | -1.9 | 13.5* | 8.9 | -2.6 | 32.9*
CCc1c(C)c(C#N)c2nc3ccccc3n2c1NCCCN(C)C | -106.3 | -29.4 | -1.0 | 4.2 | 3.6 | . | .
COc1ccc(/C=C/C(=O)Nc2ccc(-n3nncc3-c3ccc(OC)c(OC)c3)cc2)cc1OC | -90.5 | -15.8 | 7.7 | 28.0* | -1.3 | -8.9 | -20.1
CN1CC=C2C(C#N)=C(N)C(C#N)(C#N)C(c3ccsc3)C2C1 (configuration not stated) | -366.6 | -106.8 | -3.8 | 15.4* | 3.5 | 56.9* | 54.6*
COC(=O)[C@]12C[C@H](CC(=O)N3CCC(c4ccccc4)CC3)C(=O)N(Cc3cccc4ccccc34)C1=C[C@H](C(C)C)O[C@@H]2C1CC1 | -2.1 | -0.7 | 4.7 | 0.7 | 4.0 | . | .
O=C(Nc1nc2ncccn2c1-c1ccc(F)c(F)c1)C1CC1 | i | -235.8 | 1.8 | 17.7* | 2.6 | 20.2* | 23.9*
Cc1cc(N(C)Cc2ccccc2)nc2cc(O)ccc12 | i | i | -2.9 | 35.2* | -7.4 | 63.6* | 73.8*
O=C(Nc1c(-c2ccccc2)nc2ncccn12)c1ccccc1 | -237.8 | -67.5 | -7.0 | 12.7* | 1.6 | 59.8* | 13.6* | EDANS interf=i
COC(=O)[C@]12C=CCN1[C@@H](c1ccc(OC)c(OC)c1)c1c(c3ccccc3n1S(=O)(=O)c1ccc(C)cc1)C2 | -1.9 | 3.4 | 0.4 | -1.9 | -3.4 | . | .
O=C(Nc1ccncc1)Nc1cccc(C(F)(F)F)c1 | 1.3 | 0.0 | -12.7 | 0.3 | -9.9 | . | .
Cc1c2c(n3c(nc4ccccc43)c1C#N)N(CCN(C)C)CC2 | i | -482.2 | -5.2 | 113.9* | 1.6 | -7.3 | -2.5
SMILES | ADAM10 inh | ADAM17 inh | GC-B act | KLK7 zymogen act | GC-A act | KLK7 act conf | EDANS interfere | others
C[C@H]1COc2cccc(F)c2S(=O)(=O)N1C | -2.9 | -5.9 | -0.8 | -0.7 | -0.3 | . | .
O=C(Nc1ccc(-c2cn3ccsc3n2)cc1)c1ccc(F)c(S(=O)(=O)N2CCOCC2)c1 | -10.7 | -7.7 | 7.2 | 17.7* | -4.2 | -0.7 | 6.1*
C[C@H]1[C@H](NC(=O)c2cccc(C(F)(F)F)c2)CC[C@@]23CCCN2C(=O)CCC[C@@H]13 | 1.9 | 0.4 | -3.3 | . | -0.8 | . | .
Cc1ccc(-c2cc(C(=O)O)c3cc(Br)ccc3n2)o1 | -31.8 | -12.0 | 2.0 | 7.4 | 5.3 | . | .
COc1ccc(N2C(=O)CC(N3CCN(Cc4ccc5c(c4)OCO5)CC3)C2=O)cc1 (configuration not stated) | -7.5 | -5.2 | 1.3 | 53.0* | -2.6 | 0.3 | 0.3
CCOC(=O)/C(C#N)=C/Nc1cc(OC)ccc1OC | -5.7 | -1.2 | 11.8 | -0.9 | 12.3 | . | .
Cc1cccn2c(=O)c(C=O)c(Cl)nc12 | -27.9 | -12.3 | -1.0 | 92.3* | 0.1 | 15.7* | 19.4*
Cc1ccc(S(=O)(=O)c2c(N)n(NC(=O)c3ccco3)c3nc4ccccc4nc23)cc1 | i | -366.6 | 3.5 | 45.5* | 1.5 | 3.7 | 6.0*
CCCCn1c(-c2csc3c2CCC(C)C3)n[nH]c1=S (configuration not stated) | 12.2 | 6.4 | 0.0 | -0.3 | -5.5 | . | .
COC(=O)[C@H](C(C)C)N1Cc2nnn(Cc3ccc(C)cc3)c2-c2ccccc2S1(=O)=O | 15.1 | 6.2 | 4.4 | 0.1 | 0.7 | . | .
CN1CCN(c2c(F)cc3c(=O)c(C(=O)O)cn4c3c2OCN4C)CC1 | -350.6 | -126.8 | -0.6 | 60.1* | -3.1 | 20.5* | 30.4*
COc1ccc(O)c(C(=O)CC(=O)c2cccnc2)c1 | i | -336.0 | -5.1 | 55.3* | -6.5 | 229.2* | 235.4*
O=C(Nc1nc2ccccc2s1)c1cc(-c2ccco2)nc2ccccc12 | -335.1 | -104.6 | 3.1 | 9.2 | 6.0 | . | .
